“And” between values parts separate entries of the source, which are not always exact repeats. Identical values can stand only once. Inconclusive results are not listed. The source made the active and inactive calls. Unless noted, calls follow the shape of the dose curve; as a rule, active = well fitted curve in the direction sought with a large enough effect in the repeat runs; inconclusive = weak or mixed curves; inactive = no such curve, though single readings can be large; an effect the other way counts as inactive or inconclusive.
Columns and labels:
[1] = molecular target: Thyrotropin receptor (Homo sapiens) (UniProt P16473); experiment: qHTS assay to identify small molecule agonists of the thyroid stimulating hormone receptor (TSHR) signaling pathway (AID 1224843; calls by dose curve; also: nearly all actives have a fitted effect of over 45% in size; also: potency is read from the fitted curve at half-maximal effect)
Outline: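 Compounds are titrated over 15 concentrations, in triplicate, onto TSHR-HEK293 cells seeded at 800/well. Plates sit 30 min at room temperature before cAMP-d2 and anti-cAMP cryptate are added; signal is read after a further hour.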

[2] = qHTS assay to identify small molecule agonists of the hypoxia (HIF-1) signaling pathway - cell viability counter screen (AID 1224844; calls by dose curve; also: nearly all actives have a fitted effect of over 50% in size)
Outline: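 Cytotoxicity was measured in parallel with the HRE-driven beta-lactamase readout: after 17 hrs of compound exposure at 37C, HRE-bla ME-180 cells received CellTiter-Glo and luminescence was recorded 30 min later.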

[3] = qHTS assay to identify small molecule agonists of H2AX (AID 1224845; active = well fitted activation curve with a large enough effect in the signal ratio in the repeat runs, not every such curve was filed as active; the % refers to the signal ratio; also: potency is read from the fitted curve at half-maximal effect)
Outline: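 Wild-type CHO-K1 cells plated overnight, then exposed 3 hr at 37C to compounds at 15 concentrations (0.76% DMSO). Lysed, then HTRF anti-pH2AX(S139)-cryptate/anti-H2AX-d2 detection after 24 hr at room temperature; emissions 665 and 620 nm.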

[4] = qHTS assay to identify small molecule agonists of the hypoxia (HIF-1) signaling pathway (AID 1224846; active = well fitted activation curve with a large enough effect in the signal ratio in the repeat runs, not every such curve was filed as active; the % refers to the signal ratio)
Outline: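 Compounds from the Tox21 10K library, dissolved in DMSO, are tested for induction of a hypoxia response element–controlled beta-lactamase reporter in ME-180 cells. Exposure lasts 17 hrs at 37C after a 5 hr settling period, followed by CCF4-AM FRET substrate.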

[5] = qHTS assay to identify small molecule agonists of H2AX - cell viability counter screen (AID 1224847; calls by dose curve; also: nearly all actives have a fitted effect of over 30% in size; also: potency is read from the fitted curve at half-maximal effect)
Outline: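 CHO-K1 wt, 1000 cells/well, o/n 37C; cpds 15 conc, 3 h 37C, 0.76% DMSO; CellTiter-Glo, 30 min RT, luminescence.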

[6] = qHTS RealTime-Glo MT Cell Viability Assay in HepG2 cells - 24 hour (AID 1224867); also: nearly all actives have a fitted effect of over 50% in size; also: potency is read from the fitted curve at half-maximal effect
Outline: (§1)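 qHTS, HepG2, 600 cells/well, RealTime-Glo (NanoLuc + prosubstrate) added with cells; 5 h preincubation; DMSO compound addition; 37 C; luminescence at 0/8/16/24/32/40 h.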

[7] = qHTS RealTime-Glo MT Cell Viability Assay in HEK293 cells - 32 hour (AID 1224868); also: nearly all actives have a fitted effect of over 50% in size; also: potency is read from the fitted curve at half-maximal effect
Outline: (§2)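 Assay medium contained NanoLuc luciferase plus cell-permeant prosubstrate, added with HEK293 cells at 600 cells/well. After 5 h at 37 C/5% CO2 compounds were added; plates stayed at 37 C for 40 h with serial luminescence reads.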

[8] = A CellTox Green Cytotoxicity Assay to monitor cytotoxicity in HEK293 cells - 0 hour (AID 1224869); also: nearly all actives have a fitted effect of over 50% in size
Outline: (§3)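 Cells (HEK293, 600/well) and dye reagent are dispensed together. After 5 h at 37 C, 23 nL compound is pinned in. Plates stay at 37 C for 40 h with fluorescence read at 0h, 8h, 16h, 24h, 32h and 40h.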

[9] = A CellTox Green Cytotoxicity Assay to monitor cytotoxicity in HEK293 cells - 40 hour (AID 1224871); also: nearly all actives have a fitted effect of over 45% in size; also: potency is read from the fitted curve at half-maximal effect
Outline: as §3

[10] = qHTS RealTime-Glo MT Cell Viability Assay in HEK293 cells - 16 hour (AID 1224872); also: nearly all actives have a fitted effect of over 50% in size; also: potency is read from the fitted curve at half-maximal effect
Outline: as §2

[11] = qHTS RealTime-Glo MT Cell Viability Assay in HepG2 cells - 8 hour (AID 1224873); also: nearly all actives have a fitted effect of over 55% in size
Outline: (§4)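 HepG2 cells mixed with RealTime-Glo MT reagents (NanoLuc plus cell-permeant prosubstrate) were seeded at 600 cells/well, incubated 5 h at 37 C/5% CO2, then pinned with compounds in DMSO; nonlytic luminescence tracked viability during 40 h treatment.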

[12] = qHTS RealTime-Glo MT Cell Viability Assay in HEK293 cells - 40 hour (AID 1224874); conditions: RealTime-Glo luminescence; max response: hits give low values; also: nearly all actives have a fitted effect of over 50% in size; also: potency is read from the fitted curve at half-maximal effect
Outline: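 Real-time viability in HEK293: signal arises when living cells convert a prosubstrate for NanoLuc in the medium, so luminescence tracks viable cell number. Compound (23 nL, DMSO) added 5 h post-seeding; kinetic reads at 0–40 h, 37 C.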

[13] = A CellTox Green Cytotoxicity Assay to monitor cytotoxicity in HepG2 cells - 16 hour (AID 1224876); also: nearly all actives have a fitted effect of over 45% in size
Outline: (§5)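 Cells and non-lytic dye reagent are dispensed together (600 HepG2 cells/well) and incubated 5 h before DMSO compound transfer. Kinetic fluorescence is then recorded in the same wells during 40 h at 37 C.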

[14] = A CellTox Green Cytotoxicity Assay to monitor cytotoxicity in HepG2 cells - 24 hour (AID 1224878); also: nearly all actives have a fitted effect of over 45% in size; also: potency is read from the fitted curve at half-maximal effect
Outline: as §5

[15] = A CellTox Green Cytotoxicity Assay to monitor cytotoxicity in HepG2 cells - 40 hour (AID 1224879); also: nearly all actives have a fitted effect of over 40% in size; also: potency is read from the fitted curve at half-maximal effect
Outline: as §5

[16] = A CellTox Green Cytotoxicity Assay to monitor cytotoxicity in HEK293 cells - 24 hour (AID 1224875); also: nearly all actives have a fitted effect of over 45% in size; also: potency is read from the fitted curve at half-maximal effect
Outline: as §3

[17] = qHTS RealTime-Glo MT Cell Viability Assay in HepG2 cells - 32 hour (AID 1224877); also: nearly all actives have a fitted effect of over 55% in size; also: potency is read from the fitted curve at half-maximal effect
Outline: as §1

[18] = qHTS RealTime-Glo MT Cell Viability Assay in HepG2 cells - 40 hour (AID 1224870); also: nearly all actives have a fitted effect of over 50% in size; also: potency is read from the fitted curve at half-maximal effect
Outline: as §4

[19] = qHTS assay to identify small molecule antagonists of the estrogen related receptor (ERR) signaling pathway from Tox21 library (AID 1224848); also: nearly all actives have a fitted effect of over 50% in size; also: potency is read from the fitted curve at half-maximal effect
Outline: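 First, 2,000 ERR cells per well were plated and held 6 h at 37 C/5% CO2. Next, compounds in DMSO were pinned in and left 18 h at 37 C. Finally, ONE-Glo was added and luminescence read after 30 min at room temperature.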

[20] = qHTS assay to identify small molecule agonists of the estrogen related receptor (ERR) signaling pathway from Tox21 library (AID 1224849; calls by dose curve; also: nearly all actives have a fitted effect of over 15% in size); conditions: ERR reporter cell line, ONE-Glo luciferase, 18 h; at 92.4 µM (top of the series) unless noted
Outline: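 Cells carrying the ERR reporter were plated and allowed to settle for 6 h, exposed to library compounds for 18 h at 37 C, then lysed with ONE-Glo and luminescence measured.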
% is scaled to controls: 0 for no effect and ±100 for the full control effect.

Thyrotropin receptor (Homo sapiens), sequence (P16473 whole entry, looked up): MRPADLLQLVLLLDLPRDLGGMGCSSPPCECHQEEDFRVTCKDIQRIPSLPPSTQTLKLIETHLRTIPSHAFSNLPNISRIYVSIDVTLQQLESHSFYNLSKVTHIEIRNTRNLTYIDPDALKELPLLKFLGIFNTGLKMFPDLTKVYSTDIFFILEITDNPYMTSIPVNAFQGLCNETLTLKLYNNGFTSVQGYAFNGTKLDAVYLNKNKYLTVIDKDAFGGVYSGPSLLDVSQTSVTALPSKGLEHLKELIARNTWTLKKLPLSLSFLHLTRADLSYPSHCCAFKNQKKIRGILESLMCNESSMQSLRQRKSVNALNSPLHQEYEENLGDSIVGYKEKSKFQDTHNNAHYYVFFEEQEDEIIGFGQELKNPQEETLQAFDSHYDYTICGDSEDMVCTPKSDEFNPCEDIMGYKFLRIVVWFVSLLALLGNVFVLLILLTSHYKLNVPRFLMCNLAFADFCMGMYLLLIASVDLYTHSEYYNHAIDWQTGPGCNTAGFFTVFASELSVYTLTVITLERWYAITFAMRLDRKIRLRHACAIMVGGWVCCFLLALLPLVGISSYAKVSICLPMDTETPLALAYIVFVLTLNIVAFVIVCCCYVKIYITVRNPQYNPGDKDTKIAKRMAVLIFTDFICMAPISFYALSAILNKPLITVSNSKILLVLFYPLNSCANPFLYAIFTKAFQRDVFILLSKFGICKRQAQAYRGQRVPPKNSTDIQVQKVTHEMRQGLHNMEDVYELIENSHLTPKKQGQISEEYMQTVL

Cn1cc[n+](C)c1 (tested in a mixture with another compound)
inactive: Potency [1] | Potency [2] | Potency [3] | outcome [4] | Potency [5] | Potency [6] | Potency [7] | Potency [8] | Potency [9] | Potency [10] | Potency [11] | max response [12] 6.73% | Potency [13] | Potency [14] | Potency [15]

CC(C)(CCl)C(=O)Cl
inactive: Potency [1] | Potency [2] | Potency [3] | outcome [4] | Potency [5] | Potency [6] | Potency [7] | Potency [8] | Potency [9] | Potency [10] | Potency [11] | max response [12] 0.815% | Potency [16] | Potency [13] | Potency [17] | Potency [14] | Potency [15]

CC(C)(C)c1cc([N+](=O)[O-])cc([N+](=O)[O-])c1O
inactive: Potency [1] | Potency [2] | Potency [3] | outcome [4] | Potency [5] | Potency [6] | Potency [8] | Potency [11] | Potency [13] | Potency [14]

Clc1cccc2ccccc12
inactive: Potency [1] | Potency [2] | Potency [3] | outcome [4] | Potency [5] | Potency [6] | Potency [7] | Potency [8] | Potency [18] | Potency [10] | Potency [11] | max response [12] -5.43% | Potency [13] | Potency [17] | Potency [14] | Potency [15]

C=CCCl
inactive: Potency [1] | Potency [2] | Potency [3] | outcome [4] | Potency [6] | Potency [7] | Potency [8] | Potency [18] | Potency [9] | Potency [10] | Potency [11] | max response [12] -3.44% | Potency [16] | Potency [13] | Potency [17] | Potency [14] | Potency [15]

CCCCNP(N)(N)=S
inactive: Potency [1] | Potency [2] | Potency [3] | outcome [4] | Potency [5] | Potency [6] | Potency [7] | Potency [8] | Potency [18] | Potency [10] | Potency [11] | max response [12] 0.198% | Potency [13] | Potency [17] | Potency [14] | Potency [15]

CCCCc1c(C)nc(NCC)nc1OS(=O)(=O)N(C)C
inactive: Potency [1] | Potency [2] | Potency [3] | outcome [4] | activity change, positive = activation [20] -48.3% | Potency [6] | Potency [8] | Potency [9] | Potency [11] | Potency [16] | Potency [13] | Potency [17] | Potency [14] | Potency [15]
active: Potency [19] 30.6 µM | Potency [7] 11 µM | Potency [10] 12.3 µM | Potency [12] 13.8 µM

O=C(O)c1ccccc1C(=O)Nc1cccc2ccccc12
inactive: Potency [1] | Potency [2] | Potency [3] | outcome [4] | Potency [6] | Potency [7] | Potency [8] | Potency [18] | Potency [9] | Potency [10] | Potency [11] | max response [12] 18.5% | Potency [16] | Potency [13] | Potency [17] | Potency [14] | Potency [15]

C=CC(C)=O
inactive: Potency [1] | Potency [2] | Potency [3] | outcome [4] | Potency [19] | activity change, positive = activation [20] -0.611% | Potency [6] | Potency [7] | Potency [8] | Potency [9] | Potency [10] | Potency [11] | max response [12] 4.78% | Potency [16] | Potency [13] | Potency [14] | Potency [15]

CCCCN(N=O)C(=N)N[N+](=O)[O-]
inactive: Potency [1] | outcome [4] | Potency [5] | Potency [6] | Potency [8] | Potency [18] | Potency [9] | Potency [10] | Potency [11] | Potency [16] | Potency [13] | Potency [17] | Potency [14] | Potency [15]
active: Potency [3] 103 µM

O=[N+]([O-])C(Br)(CO)CO
inactive: Potency [19] | Potency [8]
active: Potency [1] 30.6 µM

C(=NC1CCCCC1)=NC1CCCCC1
active: Potency [5] 25.5 µM and 14.2 µM | Potency [19] 13.7 µM | Potency [6] 13.9 µM and 12.3 µM | Potency [7] 22 µM and 21.9 µM | Potency [18] 12.4 µM and 12.3 µM | Potency [9] 19.6 µM and 21.9 µM | Potency [10] 19.6 µM and 19.5 µM | Potency [12] 17.5 µM and 24.5 µM | Potency [16] 22 µM and 34.7 µM | Potency [17] 12.4 µM and 12.3 µM | Potency [14] 11 µM and 15.5 µM | Potency [15] 9.84 µM and 11 µM
inactive: Potency [1] | Potency [2] | activity change, positive = activation [20] -50.9% and -60.1% | Potency [8] | Potency [13]

Oc1ccc(Cl)c(Cl)c1Cl
inactive: Potency [1] | Potency [3] | outcome [4] | Potency [6] | Potency [8] | Potency [18] | Potency [11] | Potency [13] | Potency [17]

C=CC(=O)OCCCCO
inactive: Potency [1] | Potency [2] | Potency [5] | Potency [19] | Potency [6] | Potency [7] | Potency [8] | Potency [18] | Potency [9] | Potency [10] | max response [12] 18.2% | Potency [16] | Potency [13] | Potency [14] | Potency [15]
active: activity change, positive = activation [20] 68.3%

COC1=CC(=O)O[C@@H](CCc2ccccc2)C1
inactive: Potency [1] | Potency [3] | outcome [4] | Potency [5] | activity change, positive = activation [20] -29.7% | Potency [6] | Potency [7] | Potency [8] | Potency [9] | Potency [10] | Potency [11] | max response [12] -25.1% | Potency [16] | Potency [13] | Potency [17] | Potency [14] | Potency [15]

— PubChem BioAssay (Tox21)
